Screens: PubChem BioAssay, several laboratories
NALP1 inh: NALP1 inhibition. S. cerevisiae NALP1/ASC/caspase-1 growth, X-gal OD620, 72 h. inhibition, % at 10 µM. 280,000 compounds, 0.61% hits. AID 2071; in the data active = inhibition mostly above about 24%, no sharp cut-off; inactive = mostly below about 32%
PfHsp90 set2: inhibits growth of yeast expressing Plasmodium falciparum Hsp90. S. cerevisiae expressing PfHsp90, BacTiter-Glo ATP, 48 h; yeast lacking PDR1 and PDR3 efflux regulators. inhibition, % at 9.4 µM. 310,000 compounds, 0.32% hits;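 active = every replicate shows inhibition above about 80%, whatever the replicate mean, limit read from the data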
tim10-1 inh: tim10-1 yeast growth inhibition; inhibition, % at 20 µM; AID 463190; 330,000 compounds, 2.2% hits; S. cerevisiae tim10-1 ts strain growth, BacTiter-Glo, 24 h;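 active = inhibition of at least 40%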;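 also: mutant grown at 25 °C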
tim23-1 inh: growth inhibitors of tim23-1 mutant yeast; S. cerevisiae tim23-1 growth, BacTiter-Glo luminescence, 24 h; inhibition, % at 20 µM; 330,000 compounds, 1.3% hits; AID 463212;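 active = growth inhibition of the mutant yeast at or above 50%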;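 also: temperature-sensitive mutant grown at 25 °C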
TIM10 inh: growth inhibitors of TIM10 yeast strain. S. cerevisiae TIM10 strain growth, BacTiter-Glo luminescence, 24 h. inhibition, % at 10 µM. 330,000 compounds, 1.4% hits. AID 463195;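 active = inhibition of 40% or more at the single tested concentration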;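 also: wild-type TIM10 isogenic control strain grown at permissive 25 °C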
SKKanGAS inh: SKKanGAS growth inhibition | S. pyogenes SKKanGAS, kanamycin growth, BacTiter-Glo, 6 h | inhibition, % at 7.5 µM | 300,000 compounds, 1.3% hits | AID 1662;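 active = mean replicate score, as percent of positive control median, at least 50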;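 also: strain carries kanamycin resistance gene driven by streptokinase promoter and grows in 40 µg/ml kanamycin; loss of luminescence reflects streptokinase promoter inhibition or plain growth inhibition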
tim10-1 confirm: tim10-1 yeast growth inhibition, confirmed | S. cerevisiae tim10-1 ts strain growth, BacTiter-Glo, 24 h | 7,400 compounds, 56% hits | inhibition, % at 20 µM | shares compounds with tim10-1 inh;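 active = inhibition of yeast growth at or above a set limit in either of two repeat tests at 20 µM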;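 also: tim10-1 mutant grown at permissive 25 °C to find synthetic lethal compounds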
tim10 confirm: TIM10 yeast growth inhibition, confirmed; inhibition, % at 10 µM; 4,600 compounds, 63% hits; S. cerevisiae tim10 strain growth, BacTiter-Glo luminescence, 24 h; shares compounds with TIM10 inh; AID 463215;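 active = inhibition of yeast growth at or above a set limit in either of two replicates at 10 µM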; also: this counterscreen used the strain with wild-type TIM10
tim23-1 confirm: tim23-1 yeast growth inhibition, confirmed | shares compounds with tim23-1 inh | S. cerevisiae tim23-1 growth, BacTiter-Glo luminescence, 24 h | inhibition, % at 20 µM | 4,400 compounds, 83% hits;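 active = inhibition above about 39% in either of two replicate wells at 20 µM, limit read from the data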;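 also: temperature-sensitive tim23-1 mutant grown at 25 °C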
A number is an active result. Sampled rows, rich in hits. Any-hit rate of the full collection: about 4.8%.

How did CCNC(=O)c1ccc2c(c1)C1C3CCC(C3)C1C(c1ccccc1)N2 (stereo not given) do in these assays?
NALP1 inh: inactive; PfHsp90 set2: inactive; tim10-1 inh: 59; tim23-1 inh: 63; TIM10 inh: 41; SKKanGAS inh: inactive; tim10-1 confirm: 55; tim10 confirm: 43; tim23-1 confirm: 65

What do the screens show for `CS(=O)(=O)Nc1nnc(Cc2ccccc2)s1`?
NALP1 inh: inactive; PfHsp90 set2: inactive; tim10-1 inh: inactive; tim23-1 inh: inactive; TIM10 inh: inactive; SKKanGAS inh: inactive

How did Cc1ccc2nc3cc([N+](=O)[O-])cc([N+](=O)[O-])c3cc2c1 do in these assays?
NALP1 inh: inactive; PfHsp90 set2: inactive

What do the screens show for `COc1ccc(C(=O)OCC(=O)NCC2CCCO2)cc1` (stereo not given)?
NALP1 inh: inactive; PfHsp90 set2: inactive; tim10-1 inh: inactive; tim23-1 inh: inactive; TIM10 inh: inactive; SKKanGAS inh: inactive

How did Cc1ccc(S(=O)(=O)c2ccc(C)cc2)cc1 do in these assays?
NALP1 inh: inactive; PfHsp90 set2: inactive; tim10-1 inh: inactive; tim23-1 inh: inactive; TIM10 inh: inactive; SKKanGAS inh: inactive

Results for CN(CC(=O)Nc1cccc(F)c1)C(=O)c1ccc(-c2ccc(Cl)cc2)o1 ?
NALP1 inh: inactive; PfHsp90 set2: inactive; tim10-1 inh: inactive; tim23-1 inh: inactive; TIM10 inh: inactive; SKKanGAS inh: inactive

What do the screens show for `CC(C)c1ccc(NC(=O)COC(=O)C2CCCCC2)cc1`?
PfHsp90 set2: inactive; tim10-1 inh: inactive; tim23-1 inh: inactive; TIM10 inh: inactive

Results for COc1ccc(-c2noc(CN(C(=O)c3ccc4c(c3)OCO4)C(C)C)n2)cc1 ?
NALP1 inh: inactive; PfHsp90 set2: inactive; tim10-1 inh: inactive; tim23-1 inh: inactive; TIM10 inh: inactive; SKKanGAS inh: inactive

What do the screens show for `N/C(=N\OC(=O)CCc1ccccc1)c1ccccc1Cl`?
NALP1 inh: inactive; PfHsp90 set2: inactive; tim10-1 inh: 64.3; tim23-1 inh: 56.0; TIM10 inh: 47.2; SKKanGAS inh: inactive; tim10-1 confirm: 60.2; tim10 confirm: 42.5; tim23-1 confirm: 48.5

Results for CCCCn1c(SC(C)C(=O)NCC2CCCO2)nc2cc(C(=O)OC)ccc2c1=O (stereo not given) ?
PfHsp90 set2: inactive; tim10-1 inh: inactive; tim23-1 inh: inactive; TIM10 inh: inactive; SKKanGAS inh: inactive

What do the screens show for `O=C(/C=C/c1ccccc1O)c1ccco1`?
NALP1 inh: inactive; PfHsp90 set2: inactive; tim10-1 inh: 43.7; tim23-1 inh: 51.9; TIM10 inh: inactive; SKKanGAS inh: inactive; tim10-1 confirm: 34.6; tim23-1 confirm: 50.2

Results for Cc1cc(C(F)F)n2nc(C(=O)Nc3sc4c(c3C#N)CCC(C)C4)nc2n1 (stereo not given) ?
NALP1 inh: inactive; tim10-1 inh: 57.1; tim23-1 inh: inactive; TIM10 inh: 42.2; SKKanGAS inh: inactive; tim10-1 confirm: 48.0; tim10 confirm: 42.0

How did Cc1ccc(/C(N)=N/OC(=O)CCc2ccccc2)cc1 do in these assays?
NALP1 inh: inactive; PfHsp90 set2: inactive; tim10-1 inh: 45.9; tim23-1 inh: 75.3; TIM10 inh: 55.4; SKKanGAS inh: inactive; tim10-1 confirm: 48.6; tim10 confirm: 59.8; tim23-1 confirm: 60.9

Results for O=C1/C(=C/c2cccc(F)c2)Oc2cc(O)ccc21 ?
NALP1 inh: inactive; PfHsp90 set2: inactive; tim10-1 inh: 51.7; tim23-1 inh: 51.5; TIM10 inh: inactive; SKKanGAS inh: inactive; tim10-1 confirm: 38.8; tim23-1 confirm: 70.8

How did CC(C)n1cc(-c2nc(C(=O)NN)cs2)c(=O)n(Cc2ccccc2)c1=O do in these assays?
NALP1 inh: inactive; PfHsp90 set2: inactive; tim10-1 inh: inactive; tim23-1 inh: inactive; TIM10 inh: inactive; SKKanGAS inh: inactive

What do the screens show for `Oc1ccc2ccccc2c1C1Nc2cccc3cccc(c23)N1`?
NALP1 inh: inactive; PfHsp90 set2: inactive; tim10-1 inh: 57; tim23-1 inh: 50; TIM10 inh: 50; SKKanGAS inh: inactive; tim10-1 confirm: 58; tim10 confirm: 44; tim23-1 confirm: 69

What do the screens show for `COC(=O)C1=C(C)N(c2ccc(Cl)c(Cl)c2)C(=O)C1`?
NALP1 inh: inactive; PfHsp90 set2: inactive; tim10-1 inh: 46; tim23-1 inh: 59; TIM10 inh: 43; SKKanGAS inh: inactive; tim10-1 confirm: 47; tim10 confirm: 39; tim23-1 confirm: 50

Results for Cc1ccc2cc(C=C(C#N)C#N)c(N3CCCCC3)nc2c1 ?
NALP1 inh: inactive; PfHsp90 set2: inactive; tim10-1 inh: 55; tim23-1 inh: 75; TIM10 inh: 45; SKKanGAS inh: inactive; tim10-1 confirm: 45; tim10 confirm: inactive; tim23-1 confirm: 73

How did CCOc1cccc(NC(=O)/C(C#N)=C\c2cccnc2)c1 do in these assays?
NALP1 inh: inactive; PfHsp90 set2: inactive; tim10-1 inh: 61; tim23-1 inh: 81; TIM10 inh: 52; SKKanGAS inh: inactive; tim10-1 confirm: 40; tim10 confirm: 48; tim23-1 confirm: 79

How did CCNc1sc(C(=O)c2cccs2)c(N)c1-c1nc2ccccc2s1 do in these assays?
NALP1 inh: inactive; PfHsp90 set2: inactive; tim10-1 inh: 53; tim23-1 inh: 72; TIM10 inh: 45; SKKanGAS inh: inactive; tim10-1 confirm: inactive; tim10 confirm: 36; tim23-1 confirm: inactive

Results for CCOC(=O)N=Nc1c(O)n(CC(=O)OC)c2ccccc12 ?
NALP1 inh: inactive; PfHsp90 set2: inactive; tim10-1 inh: inactive; tim23-1 inh: inactive; TIM10 inh: inactive; SKKanGAS inh: inactive

What do the screens show for `Cc1cc(C(=O)NC(=S)Nc2ccccc2N2CCCC2)ccc1[N+](=O)[O-]`?
NALP1 inh: inactive; PfHsp90 set2: inactive; tim10-1 inh: inactive; tim23-1 inh: inactive; TIM10 inh: inactive; SKKanGAS inh: inactive

Results for COCCn1c(-c2ccccc2)csc1=Nc1cccnc1 ?
NALP1 inh: inactive; PfHsp90 set2: inactive; tim10-1 inh: inactive; tim23-1 inh: inactive; TIM10 inh: inactive; SKKanGAS inh: inactive

What do the screens show for `Cc1cccc(/C(N)=N/OC(=O)C23CC4CC(CC(C4)C2)C3)c1`?
NALP1 inh: 59; PfHsp90 set2: inactive; tim10-1 inh: 55; tim23-1 inh: 68; TIM10 inh: 80; SKKanGAS inh: inactive; tim10-1 confirm: 57; tim10 confirm: inactive; tim23-1 confirm: 66
